# Source: PubChem
# An excerpt weighted towards active compounds, which were near 2.7% of everything screened.
# CFTR F508del cor = correctors of CFTR F508del function in bronchial epithelial cells | CFBE cells, YFP halide quenching; stimulated with forskolin plus potentiator P3; % fluorescence drop versus neutral controls | AID 720511 | activity (quench increase), % at 7.58 µM | 350,000 tested, 0.36% active;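 active means mean added fluorescence quench of at least 8% versus neutral control, with both replicates also reaching 8%; inconclusive means only one of the mean or replicate conditions met; inactive means mean below 8% and not both replicates reaching 8%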;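 further: cells transiently co-express mutant CFTR-F508del with the halide-sensitive YFP; corrector assay measuring rescue of mutant channel to the surface after 24 h compound exposure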
# PAX8 inh HTS = inhibitors of PAX8 transcriptional activity in RMG-I cells | 360,000 tested, 1.2% active | AID 652154 | inhibition, % at 12.6 µM | RMG-I TPO-luciferase reporter, SteadyGlo, 24 h;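 active means mean replicate inhibition at least 60% with every replicate also reaching 60%; inconclusive means only one of the two criteria is met; inactive means mean below 60% and not all replicates reaching 60%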;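 further: luciferase light reporting Pax8 driven TPO promoter activity; plate controls were median of neutral control wells for no effect and mitoxantrone controls for full effect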
# HIV Env fusion = blocks HIV Env-driven cell-cell fusion | 360,000 tested, 1.1% active | HeLa-JRFL Env/CEM21 cell fusion, luciferase | inhibition, % at 12.3 µM;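 active means mean replicate inhibition score of at least 50 and every replicate individually at or above 50; inconclusive means only one of the two criteria met; inactive means mean below 50 and not all replicates reaching 50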;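 further: 0% = plate neutral controls and 100% = maraviroc near 300 nM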
# INS-1E GSIS act = primary screen for activators of insulin secretion dependent on glucose, INS-1E cells, GLuc reporter luminescence | INS-1E GLuc reporter insulin secretion, 2-3 h | activation, % at 16.6 µM | 370,000 tested, 0.61% active;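 active means lowest replicate activation of at least 40%, so every replicate reaches that level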;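 further: 0% = median of neutral control wells and 100% = median of IBMX positive control wells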
# EWS-Fli inh = blocks EWS/Fli oncoprotein-driven transcription; A673 NR0B1-luciferase reporter, viability-normalised; inhibition, % at 12.6 µM; 350,000 tested, 0.67% active;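 active means mean inhibition of at least 50% after viability correction, with every replicate also passing that limit; inconclusive means mean reaches 50% but only one of two replicates passes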;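 further: firefly luciferase signal divided by Alamar Blue viability fluorescence both relative to DMSO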
# PGC1a acetyl inh = lowers PGC1a acetylation signal in U2OS cells. inhibition, % at 15.6 µM. AlphaScreen anti-acetyl-lysine; with virally co-expressed GCN5 acetyltransferase. 350,000 tested, 0.17% active;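 active means every replicate shows inhibition of at least 40%; inconclusive means mean inhibition at least 40% but some replicate below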;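 further: 0% = neutral control wells and 100% = positive control wells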
# Starred values were filed as active, the others as inactive; i = inactive; ? = inconclusive; nt = no result shown; ! = repeats disagree; [ ] = dose if it differs, or a comment.
SMILES,CFTR F508del cor,PAX8 inh HTS,HIV Env fusion,INS-1E GSIS act,EWS-Fli inh,PGC1a acetyl inh
COc1ccccc1CNC(=O)C[C@@H]1CC[C@H]2[C@H](COc3ccc(NC(=O)Nc4ccc(F)c(F)c4)cc3C(=O)N2C)O1,0,59,nt,-4,13,4
CCCCn1cnc2c(c(-c3ccccc3)c(-c3ccccc3)n2Cc2ccco2)c1=N,-4,100*,11,nt,46,-24
CC(C)NC(=O)N(C)C[C@@H]1Oc2c(NC(=O)C3CCCCC3)cccc2C(=O)N([C@H](C)CO)C[C@H]1C,-1,-2,-26[16.7 µM],5,-6,nt
CN1CC(c2ccc(Cl)c(Cl)c2)[C@@]2(COc3ccccc3C2=O)[C@@]12C(=O)Nc1ccccc12 (some centres not stated),nt,nt,103*,nt,nt,-7
O=C(Nc1ccccc1F)N[C@H]1C=C[C@@H](CC(=O)N2CCCCC2)O[C@@H]1CO,4,-7,-9[16.7 µM],-11,-3,-17
CN1c2ccc(-c3ccccc3)cc2[C@@H]2[C@@H](CCN2C(=O)Nc2ccccc2F)[C@@H]1CO,-1,16,nt,19,-2,6
Cc1cccc(C)c1NC(=O)C1c2ccccc2OCC(=O)N1CCCN1CCOCC1 (configuration not stated),-1,-14,-46,47*,-1,nt
O=C(CCCc1nc(-c2ccc(Cl)cc2)no1)Nc1cccnc1,nt,9,61*,nt,nt,-1
Cc1ccc(/C=N/n2c(-c3cccnc3)n[nH]c2=S)s1,nt,11,-11,40*,nt,nt
Cn1nc(C(C)(C)C)cc1C(=O)NCc1ccc(N2CCCC2=O)cc1,nt,nt,64*,-28,nt,-10
OCC1OC(Oc2c(Br)cc(Br)cc2Br)C(O)C(O)C1O (configuration not stated),7,-4,nt,-15,0,63*
C[C@@H]1CN([C@@H](C)CO)C(=O)c2cc(NC(=O)Nc3ccc(C(F)(F)F)cc3)ccc2O[C@@H](C)CCCCO[C@@H]1CN(C)S(=O)(=O)c1cccs1,3,-11,-12[16.7 µM],25,0,-2
CCN1C(=O)[C@H]2[C@@H](c3ccc(C)cc3)N3C(=O)N(c4cccc(Cl)c4)C(=O)[C@@]3(Cc3ccc(Cl)cc3)[C@H]2C1=O,2,36,59*,-4,-9,nt
CCN(CC)C(=O)[C@H]1CC(CC(=O)NCc2cccc(C(F)(F)F)c2)C(=O)N2CCc3c([nH]c4ccccc34)[C@]12C (some centres not stated),-1,-13,-140,-15,-1,?
O=[N+]([O-])c1ccc(Sc2nc3ccccc3o2)c([N+](=O)[O-])c1,-2,nt,nt,56,63*,-21
Cc1ccc(OCC(=O)c2cc(C)n(-c3ccccc3)c2C)c([N+](=O)[O-])n1,nt,4,67*,-4,nt,nt
CC(C)NC(=O)N(C)C[C@H]1Oc2ccc(NC(=O)CCCCCC(=O)Nc3ccccc3N)cc2C(=O)N([C@H](C)CO)C[C@H]1C,1,nt,33[16.7 µM],-5,-2,7
C[C@H](CO)N1C[C@H](C)[C@@H](CN(C)C)Oc2ccc(NS(=O)(=O)c3ccc(Cl)cc3)cc2CC1=O,1,7,nt,12,8,2
C[C@@H]1CN([C@@H](C)CO)C(=O)c2cc(NC(=O)c3ccccc3)ccc2O[C@@H](C)CCCCO[C@H]1CN(C)Cc1ccc(C(F)(F)F)cc1,2,88*,18[16.7 µM],-13,11,3
Cc1cc(NC(=O)NC(=O)c2ccccc2NC(=O)CN(C)C)ccc1Oc1ncc(Br)cn1,1,26,-65,nt,58*,-3
CSc1ccc(CN2C(=O)C(C)Sc3ccc(C(C)=O)cc32)cc1 (configuration not stated),0,-10,-10,nt,0,-2
CC(C)(C)OC(=O)N1CCc2onc(-c3ccc([N+](=O)[O-])cc3)c2C1=O,2,-2,9,7,-18,12
O=C(CC(NC(=O)c1ccccc1)c1ccccc1)Nc1cccc2ccccc12 (configuration not stated),nt,0,-25,95*,nt,8
O=C1N(c2ccccc2)c2ccccc2[C@]12C[C@H](O)CO2,-1,-17,-6,55*,-3,nt
Nc1cc2[nH]c(=O)c3ccccc3c2cc1Br,-4,-6,10,0,-21,nt
SMILES,CFTR F508del cor,PAX8 inh HTS,HIV Env fusion,INS-1E GSIS act,EWS-Fli inh,PGC1a acetyl inh
C[C@@H]1CN([C@H](C)CO)C(=O)c2cccc(NC(=O)C3CCOCC3)c2O[C@@H]1CN(C)S(=O)(=O)c1ccc(F)cc1,0,-3,4[16.7 µM],25,-6,0
CCN1C(=O)[C@H]2[C@@H](c3ccc(C(F)(F)F)cc3)N[C@]3(CCCN(Cc4ccc(F)cc4)C3=O)[C@H]2C1=O,-1,-3,-62,-1,1,5
O=C(C(Cc1ccccc1)n1cccc1)N1CCCCCC1 (configuration not stated),1,10,17,-14,-1,-20
COc1cccc(-c2cc3nc(-c4ccccc4)cc(N4CCN(C(=O)c5ccoc5)CC4)n3n2)c1,6,68*,17,-4,21,-17
Cc1c(C)c2c(OCC(=O)N3CCC(O)CC3)cc3c(c2oc1=O)CCC(C)(C)O3,9.2*,nt,nt,32,13,-8
O=C1/C(=C/c2ccccc2[N+](=O)[O-])COc2ccccc21,-9,61*,-349,9,28,-121
Cc1ccc(Nc2nc(-c3cccnc3)nc3ccccc23)cc1,12*,29,33,-6,58*,-46
O=C(Nc1ccc(N2CCN(C(=O)c3cccs3)CC2)cc1)c1ccc([N+](=O)[O-])o1,-3,98*,i,9,nt,nt
C[C@@H]1CN([C@@H](C)CO)C(=O)c2cc(-c3ccc(C#N)cc3)cnc2O[C@H]1CN(C)C(=O)Nc1ccc(F)cc1,4,nt,-9[16.7 µM],-5,3,6
COc1cccc(-c2ccc3c(c2)[C@@H]2[C@@H](CCN2C(=O)c2ccccc2F)[C@H](CO)N3C)c1,1,72*,nt,-25,-33,4
C[C@@H]1CN([C@H](C)CO)C(=O)Cc2cc(NC(=O)NC3CCCCC3)ccc2O[C@@H]1CN(C)S(=O)(=O)c1cccs1,-1,2,7[16.7 µM],-18,7,-6
CCC(=O)N1[C@H](CO)[C@H](c2ccc(C#CC3CCCC3)cc2)[C@@H]1CNC(C)C,nt,nt,nt,-7,nt,nt
COC(=O)C1=C(C)N(Cc2cccc(C(F)(F)F)c2)C(=NCc2ccc(C(F)(F)F)cc2)NC1c1ccc(C(F)(F)F)cc1 (configuration not stated),4,77*,3,815*,30,nt
COc1ccc(S(=O)(=O)Nc2ccc3c(c2)C(=O)N([C@@H](C)CO)C[C@@H](C)[C@@H](CN(C)S(=O)(=O)c2ccc(F)cc2)OCCCC[C@H](C)O3)cc1,-3,-11,-6[16.7 µM],10,5,13
CC1CCN(CCc2nc3cc(NS(=O)(=O)c4ccccc4)ccc3n2C)CC1,nt,93*,14,nt,nt,8
C[C@@H]1CCCCO[C@@H](CN(C)Cc2ccc(C(F)(F)F)cc2)[C@H](C)CN([C@@H](C)CO)C(=O)c2cc(NC(=O)NC3CCCCC3)ccc2O1,-2,78*,21[16.7 µM],-20,0,-11
CC(=O)c1cccc(NC(=O)COC(=O)c2ccc(S(C)(=O)=O)c([N+](=O)[O-])c2)c1,-1,21,11,48*,10,-28
Cc1noc(C)c1S(=O)(=O)N(C)C[C@H]1OCCCC[C@H](C)Oc2ccc(NC(=O)NC3CCCCC3)cc2C(=O)N([C@@H](C)CO)C[C@@H]1C,2,7,7[16.7 µM],-24,6,-6
Cc1cc(Cl)c(S(=O)(=O)N2CCCCCC2)cc1OCC(=O)NC1CCCCC1,nt,12,51*,nt,nt,4
